Records with an inconclusive call do not appear. Entries that show only a call come without a potency. Activity calls are given as the source filed them. Calls follow the shape of the dose curve; as a rule, active = well fitted inhibition curve with a large enough effect; inconclusive = small, poorly fitted or top-dose-only effect; inactive = no such curve, though single readings can be large or run the other way.
These compounds were tested against Cytochrome P450 2D6 (Homo sapiens) (UniProt P10635) (assay: qHTS Assay for Inhibitors and Substrates of Cytochrome P450 2D6 (AID 891; also: nearly all actives have a fitted effect of over 60% in size)). Settings: recombinant CYP2D6, luciferin-ME EGE luminescence; series mostly up to 11.4 µM.
Method in brief: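 Luminescent read-out of luciferin formed by 5 nM human CYP2D6 demethylating 30 uM Luciferin-ME EGE (Km level) over 60 min at room temperature after NADPH regeneration addition. Data normalized to full inhibition by 1.43 uM quinidine.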
Potency is read from the fitted curve at half-maximal effect.

Chain of Cytochrome P450 2D6 (Homo sapiens) (P10635 whole entry, looked up): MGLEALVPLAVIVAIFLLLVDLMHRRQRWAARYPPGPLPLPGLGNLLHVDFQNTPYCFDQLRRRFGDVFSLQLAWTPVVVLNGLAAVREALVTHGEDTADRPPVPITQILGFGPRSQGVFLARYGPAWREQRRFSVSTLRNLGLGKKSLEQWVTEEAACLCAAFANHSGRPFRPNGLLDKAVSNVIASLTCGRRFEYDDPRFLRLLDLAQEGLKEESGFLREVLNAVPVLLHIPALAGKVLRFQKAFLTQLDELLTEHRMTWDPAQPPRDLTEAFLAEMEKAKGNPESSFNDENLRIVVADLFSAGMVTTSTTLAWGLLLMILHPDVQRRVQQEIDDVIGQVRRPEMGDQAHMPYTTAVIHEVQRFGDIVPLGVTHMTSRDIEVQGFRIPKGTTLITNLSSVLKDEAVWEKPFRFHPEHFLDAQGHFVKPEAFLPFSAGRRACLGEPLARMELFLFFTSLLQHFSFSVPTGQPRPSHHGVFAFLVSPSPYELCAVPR

Row | SMILES | Potency
1 | COC(=O)C/C=C\[C@@H](C)[C@@H](/C=N\OC[C@@H](O)COCc1ccco1)OC | inactive
2 | O=C(N/N=C1/C[C@@H](O)[C@@H](O)[C@@H]2[C@@H]3C(=O)N(Cc4ccccc4)C(=O)[C@H]3CC[C@H]12)OCc1ccccc1 | inactive
3 | CO[C@H]1COC(=O)CCC[C@H](C)[C@H](OC)COC(=O)C/C=C\[C@@H]1C | inactive
4 | CCOC(=O)CCN1C(=O)[C@H]2[C@H]3[C@H](O)[C@H](O)C/C(=N/O[C@@H]4O[C@@H](COC(C)=O)[C@@H](OC(C)=O)[C@@H](OC(C)=O)[C@H]4OC(C)=O)[C@H]3CC[C@@H]2C1=O | 3.16 µM (active)
5 | CCOC(=O)CCN1C(=O)[C@H]2[C@@H]3[C@H](O)[C@H](O)CC(=O)[C@H]3CC[C@H]2C1=O | inactive
6 | CCOC(=O)CCN1C(=O)[C@H]2[C@H]3[C@H](O)[C@H](O)C/C(=N/O[C@@H]4O[C@@H](COC(C)=O)[C@@H](OC(C)=O)[C@@H](OC(C)=O)[C@H]4OC(C)=O)[C@@H]3CC[C@@H]2C1=O | 3.16 µM (active)
7 | CC(C)[C@H](NC(=O)OC(C)(C)C)[C@@H](O)CC(=O)OC(C)(C)C | 3.16 µM (active)
8 | CCOC(=O)N/N=C1/C[C@@H](O)[C@@H](O)[C@@H]2[C@@H]3C(=O)N(C4CCCCC4)C(=O)[C@H]3CC[C@@H]12 | inactive
9 | COC(=O)C/C=C\[C@@H](C)[C@@H](/C=N\O[C@@H](C)CN1CCCc2nc(C)c(C)cc21)NS(=O)(=O)c1ccc(C)cc1 | 3.16 µM (active)
10 | CC(=O)OC[C@@H]1O[C@@H](O/N=C2/C[C@@H](O)[C@@H](O)[C@@H]3[C@H]4C(=O)N(c5ccc(F)cc5F)C(=O)[C@@H]4CC[C@H]23)[C@H](OC(C)=O)[C@H](OC(C)=O)[C@@H]1OC(C)=O | 3.16 µM (active)
11 | CCN1C(=O)[C@H]2[C@H]3[C@H](O)[C@H](O)C/C(=N/O[C@@H]4O[C@H](COC(C)=O)[C@@H](OC(C)=O)[C@H](OC(C)=O)[C@H]4OC(C)=O)[C@@H]3CC[C@@H]2C1=O | 3.98 µM (active)
12 | CC(=O)OC[C@@H]1O[C@H](C/C=N\O[C@@H]2O[C@H](COC(C)=O)[C@@H](OC(C)=O)[C@H](OC(C)=O)[C@H]2OC(C)=O)C=C[C@@H]1OC(C)=O | 3.98 µM (active)
13 | CC(=O)OC[C@@H]1O[C@@H](O/N=C2/C[C@@H](O)[C@@H](O)[C@@H]3[C@@H]4C(=O)N(C5CCCCC5)C(=O)[C@H]4CC[C@H]23)[C@H](OC(C)=O)[C@H](OC(C)=O)[C@@H]1OC(C)=O | 3.98 µM (active)
14 | CC(=O)OC[C@@H]1O[C@@H](O/N=C2/C[C@@H](O)[C@@H](O)[C@@H]3[C@@H]4C(=O)N(Cc5ccccc5)C(=O)[C@H]4CC[C@H]23)[C@H](OC(C)=O)[C@H](OC(C)=O)[C@@H]1OC(C)=O | 3.16 µM (active)
15 | CC(C)=NOC[C@@H](O)COCc1ccco1 | inactive
16 | C#CCCCO/N=C1/[C@H]2O[C@@H]2[C@@H](O)[C@H]2[C@H]1CCn1c(=O)n(C)c(=O)n12 | inactive

Row | SMILES | Potency
17 | C[C@@H](c1ccccc1)N1C(=O)[C@H]2[C@@H]3[C@H](O)C=CC(=O)[C@H]3CC[C@H]2C1=O | inactive
18 | CC(C)=CCC/C(C)=C/CO/N=C1/C[C@@H](O)[C@@H](O)[C@@H]2[C@@H]3C(=O)N(C(C)(C)C)C(=O)[C@H]3CC[C@H]12 | inactive
19 | CC(C)=CCC/C(C)=C/CO/N=C1/C[C@@H](O)[C@@H](O)[C@@H]2[C@@H]3C(=O)N(C[C@@H]4CCCO4)C(=O)[C@H]3CC[C@@H]12 | inactive
20 | CC(C)c1ccc2c(c1)CC[C@@H]1[C@@](C)(CN)CCC[C@@]21C | 1 µM (active)
21 | O=C1[C@@H]2[C@H]3[C@H](O)[C@H](O)C/C(=N/OCc4ccccc4)[C@@H]3CC[C@H]2C(=O)N1c1ccc(F)cc1F | inactive
22 | CCc1cc2c(nc1CC)CCN(CC/C(C)=N/O[C@@H]1O[C@H](COC(C)=O)[C@H](OC(C)=O)[C@H](OC(C)=O)[C@H]1OC(C)=O)C2 | 3.98 µM (active)
23 | CC(=O)OC[C@H]1O[C@@H](ON=C(C)C)[C@H](OC(C)=O)[C@@H](OC(C)=O)[C@H]1OC(C)=O | 3.16 µM (active)
24 | CCN1C(=O)[C@H]2[C@@H]3[C@H](O)C=CC(=O)[C@H]3CC[C@H]2C1=O | inactive
25 | CO[C@@H]1COC(=O)CCC[C@@H](C)[C@H](OC)COC(=O)CCC[C@H]1C | inactive
26 | CC(=O)OC[C@@H]1O[C@@H](O/N=C2/C[C@@H](O)[C@@H](O)[C@@H]3[C@@H]4C(=O)N(Cc5ccccc5)C(=O)[C@H]4CC[C@@H]23)[C@H](OC(C)=O)[C@H](OC(C)=O)[C@@H]1OC(C)=O | 3.98 µM (active)
27 | CCOC(=O)N/N=C1/C[C@@H](O)[C@@H](O)[C@@H]2[C@@H]3C(=O)N(Cc4ccccc4)C(=O)[C@H]3CC[C@@H]12 | inactive
28 | CO[C@@H]1COC(=O)C/C=C\[C@H](C)COC(=O)[C@H](C)NC(=O)C/C=C\[C@H]1C | inactive
29 | CO[C@@H]1COC(=O)CC=C[C@@H](C)[C@@H]2C=C[C@H](O)[C@@H](COC(=O)[C@H](C)NC(=O)CC=C[C@H]1C)O2 | inactive
30 | CC(C)(C)N1C(=O)[C@H]2[C@@H]3[C@H](O)[C@H](O)CC(=O)[C@H]3CC[C@H]2C1=O | inactive
31 | CO/N=C(\C)CCN1CCCc2nc(C)c(C)cc21 | 3.98 µM (active)
32 | CC(=O)OC[C@H]1O[C@@H](O/N=C\[C@@H](C)[C@H](OCc2ccccc2)C(C)C)[C@H](OC(C)=O)[C@@H](OC(C)=O)[C@H]1OC(C)=O | 3.98 µM (active)
